Screening data as filed in PubChem BioAssay.
Rows were chosen to be rich in hits. Some 4.8% of all compounds tested hit in one or more screens of this group.
DAX1 inh-1: inhibits human nuclear receptor DAX1. P51843. HEK293 Gal4-DAX1 luciferase reporter, luminescence. inhibition, % at 6.75 µM. 340,000 compounds, 0.99% hits. AID 504766;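 active = inhibition above the mean over all tested compounds plus 3 SD, cut at about 4.2% in these data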;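 note: inhibition shows as a rise in luminescence from relieved DAX1 repression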
Target sequence (P51843 207-470 limits assumed): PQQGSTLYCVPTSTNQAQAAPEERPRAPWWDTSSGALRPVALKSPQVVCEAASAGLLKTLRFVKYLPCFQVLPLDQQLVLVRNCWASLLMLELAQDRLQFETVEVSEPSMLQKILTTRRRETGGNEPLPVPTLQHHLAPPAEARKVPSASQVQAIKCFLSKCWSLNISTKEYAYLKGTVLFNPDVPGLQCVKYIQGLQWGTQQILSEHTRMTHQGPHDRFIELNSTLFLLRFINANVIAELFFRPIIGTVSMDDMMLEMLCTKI
ssDAF12 agonist: activators of S. stercoralis DAF-12 nuclear receptor | HEK293 ssDAF-12/GRIP1 lit1-tk-luc reporter, luminescence; % of 3 µM dafachronic acid response | activation, % at 6.8 µM | 370,000 compounds, 1% hits;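 active = activation above the mean over all tested compounds plus 3 SD, cut at about 0.9% in these data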
hgDAF12 agonist: activates the H. glycines DAF-12 receptor ligand-binding domain. HEK293 GAL4-hgDAF12 UAS-luciferase reporter, agonist luminescence; normalized to butyrate control. activation, % at 6.8 µM. 370,000 compounds, 1.8% hits;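 active = activation above a cutoff set at the mean of all screened compounds plus 3 SD, cut at about 10% in these data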
SMARCA2 act: increases SMARCA2 function in MMTV reporter cells; MG213 cells, MMTV-luciferase reporter, dexamethasone, overnight; 370,000 compounds, 1% hits; activation, % at 9.1 µM; AID 652017; in the data active = activation above about 7.8%
hcDAF-12 act: H. contortus DAF-12 activation, primary screen | HEK293 hcDAF-12 lit1-tk-luc reporter, luminescence; 0% DMSO, 100% Δ7-dafachronic acid | activation, % at 6.8 µM | 370,000 compounds, 1.4% hits | AID 652067;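 active = activation above the mean of all tested compounds plus 3 SD, cut at about 5.5% in these data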
DAX1 inh-2: DAX1 (NR0B1) inhibition, primary screen. HEK293T StAR-luciferase reporter, SF-1/DAX-1 repression relief. inhibition, % at 6.8 µM. 370,000 compounds, 1.1% hits. AID 652010;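 active = inhibition above the mean over all tested compounds plus 3 SD, cut at about 3.6% in these data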;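 note: higher inhibition means more luminescence from relief of DAX-1 repression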
Each line names hits and unclear results; the compound was inactive in the other large screens.

O=C(Nc1ccc(Cl)c(Cl)c1)Nc1ccccc1O	none
Cc1cccc(NC(=O)C(=O)NCC2CCCO2)c1 (centres undefined)	hgDAF12 agonist 12.7, DAX1 inh-2 3.8
COc1ccc(C(=O)NCC(=O)c2ccccc2)cc1	hgDAF12 agonist 12
CC(C)(C)NC(=O)Cn1c(Cl)nc2ccccc21	none
COc1ccc2ccccc2c1/C=N/Nc1cccc(C(=O)O)c1	none
CCCCCNC(=O)C(c1cc2ccccc2o1)n1c(=O)c(-c2ccco2)nc2ccccc21 (centres undefined)	none (no result: DAX1 inh-1)
CC1Cn2c(nnc2-c2cccc(Cl)c2)S1 (centres undefined)	none
CN(Cc1nccn1C)C(=O)c1ccc2nc(Cc3ccccc3F)oc2c1	hgDAF12 agonist 13
COC(=O)c1nc(NC(=S)NC(=O)c2cccs2)sc1C	none
COc1ccc(CCNC(=O)c2ccccc2OCc2c(C)noc2C)cc1	DAX1 inh-2 3.7
COc1ccc(/C=N/Nc2ccc(C(=O)O)cc2)cc1Br	DAX1 inh-2 4.0
O=c1c2ccccc2c(/C=N/NS(=O)(=O)c2ccccc2)c(O)n1-c1ccccn1	ssDAF12 agonist 1.0
c1ccc(-n2nnc(-c3nccs3)n2)cc1	none
Nc1c(C(=O)c2ccc(Cl)cc2)oc2ccccc12	ssDAF12 agonist 1.8, hgDAF12 agonist 12
CCOc1ccccc1-c1ccc(C(=O)NCc2ccccc2)o1	DAX1 inh-1 7.3
COc1nc(C)ccc1-c1noc(-c2ccccn2)n1	none (no result: ssDAF12 agonist, hgDAF12 agonist, SMARCA2 act, hcDAF-12 act, DAX1 inh-2)
Cc1ccc(S(=O)(=O)NC2c3cccc4cccc(c34)C2Sc2nc(C)cc(C)n2)cc1 (centres undefined)	ssDAF12 agonist 1.4
CC(C)n1c(O)c(N=NC(=O)C2COc3ccccc3O2)c2ccccc21 (centres undefined)	ssDAF12 agonist 1.1
CN(C)c1ccc(C(=S)NC2CCCCC2)cc1	DAX1 inh-1 5.1, hgDAF12 agonist 12.8, DAX1 inh-2 4.3
Cc1nc(Nc2ccccc2)sc1C	DAX1 inh-1 7.2
COC(=O)C1=CN(CC2CCCO2)C=C(C(=O)OC)C1c1cc(OC)c(OC)c(OC)c1 (centres undefined)	none
COc1ccccc1Cc1c(-c2ccc(C)cc2)nc2ccc(Cl)cn12	DAX1 inh-2 3.9 (no result: DAX1 inh-1)
Fc1cccc(F)c1[B-](F)(F)F	hgDAF12 agonist 11
O=S(=O)(NCCc1csc(-c2cccnc2)n1)c1ccc(F)cc1	none
Cc1cn(CCC(=O)Nc2ccccc2N2CCOCC2)c2ccccc12	DAX1 inh-1 6.8, hcDAF-12 act 6.0
COCC(=O)N1CCC(Oc2cccc(C(=O)NCc3ccccn3)c2)CC1	none
COc1cc(NS(=O)(=O)c2ccc(NC(=S)NC(=O)c3sc4ccccc4c3Cl)cc2)ncn1	SMARCA2 act 11
CC1CN/C(=C\C(=O)c2ccc(Cl)cc2)C(=O)N1 (centres undefined)	hgDAF12 agonist 12.2
Cc1ccc(CC(=O)Nc2ccc(S(=O)(=O)Nc3nccc(C)n3)cc2)cc1	none
c1ccc(Oc2cccc(Oc3ccccc3)n2)cc1	none
O=C(Nc1ccccc1N1CCOCC1)c1ccc(Br)o1	none
Cc1ccc(CN2CC(N3CCN(CCO)CC3)CS2(=O)=O)cc1 (centres undefined)	none (no result: DAX1 inh-1)
Cc1ccc(C)c(NC(=S)N(C)CCO)c1	DAX1 inh-1 4.8
O=S(=O)(O)c1cc2oc(-c3ccccc3)nc2c2ccccc12	hcDAF-12 act 5.8
Cc1cc(NC(=O)CCN2C(=O)/C(=C\c3ccccc3Cl)SC2=S)no1	none
COc1ccc(N2CCN(C(CNC(=O)C(C)(C)C)c3cccnc3)CC2)cc1 (centres undefined)	SMARCA2 act 7.8
COc1ccccc1CNC(=O)CSc1nnc2ccc(-c3cccnc3)nn12	DAX1 inh-1 4.4
COc1cc(/C=C/C(=O)OCC(=O)NC(=O)NC(C)(C)C)ccc1O	DAX1 inh-1 4.5
CCOc1ccc(N2C(=O)CC(Sc3nc(CC(C)C)ccc3C#N)C2=O)cc1 (centres undefined)	none
COc1ccc(-c2nnc(SCc3nc4ccccc4s3)n2C(C)C)cc1	none
